PfHsp90 set2: reduces growth (ATP signal) of yeast expressing P. falciparum Hsp90; inhibition, % at 9.4 µM; AID 504621; actives 0.32% (n = 310,000); S. cerevisiae expressing PfHsp90, BacTiter-Glo ATP, 48 h; yeast lacking PDR1 and PDR3 efflux regulators;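 active means every replicate shows inhibition above about 80%, whatever the replicate mean, limit read from the data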
tim23-1 inh: inhibits growth of tim23-1 mutant yeast; S. cerevisiae tim23-1 growth, BacTiter-Glo luminescence, 24 h; inhibition, % at 20 µM; actives 1.3% (n = 330,000); AID 463212;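 active means growth inhibition of the mutant yeast at or above 50%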;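 further: temperature-sensitive mutant grown at 25 °C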
V-ATPase pHluor: yeast V-ATPase proton transport regulation by pHLuorin | S. cerevisiae, pHLuorin cytosolic pH fluorescence | response, % at 10 µM | actives 0.37% (n = 350,000); in the data active means response mostly above about 7.3%, no sharp cut-off; inactive means mostly below about 5.4%; further: actives read high
tim10-1 inh: growth inhibitors of tim10-1 mutant yeast; S. cerevisiae tim10-1 ts strain growth, BacTiter-Glo, 24 h; inhibition, % at 20 µM; actives 2.2% (n = 330,000); AID 463190;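 active means inhibition of at least 40%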;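 further: mutant grown at 25 °C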
TIM10 inh: TIM10 yeast growth inhibition. S. cerevisiae TIM10 strain growth, BacTiter-Glo luminescence, 24 h. inhibition, % at 10 µM. actives 1.4% (n = 330,000). AID 463195;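 active means inhibition of 40% or more at the single tested concentration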;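 further: wild-type TIM10 isogenic control strain grown at permissive 25 °C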
tim23-1 conf: confirmation of tim23-1 mutant yeast growth inhibitors; shares compounds with tim23-1 inh; inhibition, % at 20 µM; S. cerevisiae tim23-1 growth, BacTiter-Glo luminescence, 24 h; actives 83% (n = 4,400);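 active means inhibition above about 39% in either of two replicate wells at 20 µM, limit read from the data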;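 further: temperature-sensitive tim23-1 mutant grown at 25 °C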
A number is an active result; n = inactive; x = no result given. The list is not random: actives were taken first. Their share in the collection is about 3.7%.

SMILES	PfHsp90 set2	tim23-1 inh	V-ATPase pHluor	tim10-1 inh	TIM10 inh	tim23-1 conf
COc1ccc(S(=O)(=O)N2CCOC23CCN(S(=O)(=O)c2cc(F)ccc2F)CC3)cc1	n	53	n	n	n	n
O=C(COC(=O)c1ccccc1Br)Nc1cccnc1Cl	n	n	n	n	n	x
Cc1cccc(N2CCN(C(=O)C3CCN(S(=O)(=O)c4cccc5cccnc45)CC3)CC2C)c1 (stereo not given)	n	n	n	n	n	x
Cc1ccn(CC(=O)N2CCCC(N3CCN(c4cccc(Cl)c4)CC3)C2)n1 (stereo not given)	n	n	n	n	n	x
Cc1cc(Cl)n2ncc(-c3ccccc3)c2n1	n	n	n	n	n	x
COc1ccc2cc(C(=O)N3CCN(c4ccccc4OC)CC3)[nH]c2c1	n	58.5	n	n	n	53.0
O=C1[C@H]2CCC=C[C@H]2[C@H](c2ccccc2Br)N1Cc1ccccc1	n	57	n	n	n	n
O=c1c2cc([N+](=O)[O-])ccc2sn1-c1ccccc1	x	x	n	x	x	x
Cc1ccc(/C=N/NC(=O)c2cc3c(ccc4ccccc43)o2)o1	n	56	n	n	n	46
Cc1ccc(S(=O)(=O)NC(CC(C)C)C(=O)N2CCC(C)CC2)cc1 (stereo not given)	n	54	n	n	n	39
O=C(Nc1cccc(-c2ccc(N3CCCCC3)nn2)c1)c1ccc(Br)o1	n	54	n	n	n	59
CCCCC(=O)Oc1c(S(=O)(=O)c2ccc(C)cc2)c(C)nn1C(C)(C)C	n	n	n	n	n	x
Cc1ccc(NC2=C(Cl)C(=O)c3ccccc3C2=O)cc1	n	x	n	x	x	x
O=C(CSCc1ccc(Br)cc1)NCCc1ccccc1	n	n	n	n	n	x
CC1CN(C(=O)c2ccccc2NS(=O)(=O)c2ccc(Cl)cc2)CC(C)O1 (stereo not given)	n	n	n	n	n	x
COc1ccc(O)c(CNc2ccccc2F)c1	n	n	n	n	n	x
NC(=O)C1(N2CCCCC2)CCN(c2ccc3nnc(-c4ccccc4)n3n2)CC1	n	n	n	n	n	x
N#Cc1c(NC(=O)C2CC2)sc2c1CCCCC2	n	51	n	n	n	44
CC(C)CC1Nc2ncnc(N3CCOCC3)c2N(Cc2ccc(Br)cc2)C1=O (stereo not given)	n	n	n	n	n	x
CCc1ccc(C2NC(=O)c3ccccc3O2)cc1 (stereo not given)	n	52	n	n	n	n
CC(=O)c1ccc(NC(=O)CN2C(=O)NC(C)(C3CCCCC3)C2=O)cc1 (stereo not given)	n	n	n	n	n	x
COc1ccc(-c2cc(C(F)(F)F)nc(S(=O)(=O)CCCC(=O)Nc3cccnc3Cl)n2)cc1OC	n	x	n	x	x	x
COc1ccc(/C=C/C(=O)c2cc(Cl)cc(Cl)c2O)c(OC)c1	n	n	n	n	n	x
O=C(Nc1ccc(Br)c(Cl)c1)C1CC1	x	63	n	n	n	56
Cc1ccc(S(=O)(=O)N2CCOCC2)cc1C(=O)NC1=NCCS1	n	n	n	n	n	x
SMILES	PfHsp90 set2	tim23-1 inh	V-ATPase pHluor	tim10-1 inh	TIM10 inh	tim23-1 conf
O=c1c2ccc([N+](=O)[O-])cc2ncn1CCOc1ccc(Cl)cc1	n	62.2	n	n	n	64.7
O=C(c1ccco1)N1CCN(C(=O)N2c3ccccc3Sc3ccccc32)CC1	n	56.0	n	n	n	n
CC12CN3CC(C)(CN(C1)C3c1cc(Br)ccc1O)C2=O (stereo not given)	n	n	n	n	n	x
COc1ccc(N=Cc2c(O)ccc3ccccc23)cc1	n	56.8	n	n	n	57.4
CC[C@H](C)[C@H]1CNC(=O)C(=O)N1CC1CCN(CCCc2ccc(OC)c(OC)c2)CC1	n	x	n	x	x	x
CC(=O)Nc1ccc(C2=CC(=O)C[C@H](c3ccc(Cl)cc3)C2)cc1	n	50.9	n	n	n	42.0
COc1ccc(C2=Nn3c([n+](C)c4ccccc43)SC2)cc1	n	n	n	n	n	x
c1ccc2[nH]c(-c3ccc4c(c3)OCO4)nc2c1	x	76.9	n	n	n	58.7
O=C(c1ccco1)N1CCN(Cc2cc(=O)c(OCc3ccccc3Cl)co2)CC1	x	n	n	n	n	x
Cc1nn(-c2ccc(F)cc2)c(C)c1NS(=O)(=O)c1ccc2ccccc2c1	n	66	n	n	n	60
COc1ccc(-n2ccnc(SCC(=O)NC3CCCC3)c2=O)cc1OC	n	n	n	n	n	x
Cc1ccc(-c2nc(CNC(=O)c3cc(C)on3)cs2)cc1	n	52.6	n	n	n	40.6
Cc1cc(OCC(=O)c2ccc(C(F)(F)F)cc2)n2cnnc2n1	n	96	n	n	n	n
CC(=O)Oc1c(S(=O)(=O)c2ccc(C)cc2)c(C)nn1C(C)(C)C	n	52	n	n	n	n
Cn1c(SCc2ccccc2Cl)nc2c1c(=O)[nH]c(=O)n2C	n	n	n	n	n	x
O=C1c2ccccc2-c2onc3c(N4CCN(CCO)CC4)cc(N4CCN(C(=O)c5ccco5)CC4)c1c23	n	n	n	n	n	x
O=C(/C=C\Nc1cccc(F)c1)c1cccs1	n	53.3	n	n	n	50.7
COc1cc(/C=C/C(=O)N2CCCN(C(=O)/C=C/c3cc(OC)c(OC)c(OC)c3)CC2)cc(OC)c1OC	n	n	n	n	n	x
Cn1c(C=O)c(-c2ccc3c(c2)OCCO3)c2ccccc21	n	53	n	n	n	53
CC1CN(C(=O)/C=C/c2ccc(SC(F)F)cc2)CC(C)O1 (stereo not given)	n	n	n	n	n	x
CCCCN1Cc2ccccc2Oc2cc(Br)ccc2S1(=O)=O	n	50.6	n	n	n	n
CC1CCN(C(=O)C(C)NCc2ccc(F)cc2)CC1 (stereo not given)	n	n	n	n	n	x
COc1ccc(N2CCN(c3nc4cc(C)ccc4cc3C=O)CC2)cc1	n	52	n	n	n	45
O=C(Cc1ccc(Cl)cc1)N1CCC2(CC1)NCCc1[nH]cnc12	n	n	n	n	n	x
N#CCCN1CCC(NC(=O)OCc2ccccc2)CCC1=O (stereo not given)	n	n	n	n	n	x
SMILES	PfHsp90 set2	tim23-1 inh	V-ATPase pHluor	tim10-1 inh	TIM10 inh	tim23-1 conf
Cc1ccc(S(=O)(=O)N2C[C@@H]3[C@H]4CC[C@H](C4)[C@@H]3[C@@H](C)[C@H]2c2ccco2)cc1	n	50.4	n	n	n	n
CC(C)c1nc2scc(-c3ccc(Cl)cc3)c2c(=O)n1N	n	n	n	n	n	x
CC(=O)Nc1ncnc2c1c(-c1ccc(Cl)cc1)nn2C(C)(C)C	n	51.9	n	n	n	47.8
COc1ccccc1N1CCN(C(=O)c2ccc(-c3ccc(Cl)cc3)o2)CC1	x	51.7	n	n	n	48.0
COc1cccc(/C=N/NC(=O)CNC(=O)c2ccc3c(c2)OCCO3)c1O	n	n	n	n	n	x
Cc1ccc(C2=Nc3ccccc3N(C(=O)c3ccccc3)C(C)C2)cc1 (stereo not given)	n	52	n	n	n	41
COc1ccc(C(=O)NC(C)c2nnc(SCC(=O)NC3CCCC3)n2C)cc1 (stereo not given)	n	n	n	n	n	x
O=c1oc(-c2cccs2)nc2ccc(Br)cc12	n	67.0	n	n	n	n
O=C(CSc1cccs1)Nc1ccc2ccccc2c1	n	54.9	n	n	n	57.3

Assay outcomes from PubChem.
